Several values for one entry are separate records, joined by “and”; a condition that tells them apart may be missing. Equal values may be shown once. Inconclusive results are not listed. Some structures have more than one record in an assay (separate samples or runs), and their calls can disagree. Activity calls are given as the source filed them. How the source made its calls: active means hit-call score of the fitted dose curve at least 0.9, where 1 is the maximum; inconclusive means response in the unintended direction; inactive means score below 0.9.
Target: Bile acid receptor (Homo sapiens) (UniProt Q96RI1)
Assay: ATG_FXR_TRANS: Attagene TRANS-FACTORIAL HepG2 Assay for Farnesoid X Receptor (FXR) (AID 2282979);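 further: hits raise reporter mRNA above DMSO so AC50 marks FXR activation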
Conditions: HepG2 Attagene TRANS FXR-GAL4 reporter transcription
How it was run: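 Read-out: fluorescent reporter transcripts quantified by capillary electrophoresis after RT-PCR of total RNA. Source cells were HepG2 transiently carrying chimeric NR-GAL4 plus GAL4-UAS reporter units, dosed 24 h. Activity fitted upward relative to DMSO baseline.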

Sequence of Bile acid receptor (Homo sapiens) (Q96RI1 whole entry, looked up): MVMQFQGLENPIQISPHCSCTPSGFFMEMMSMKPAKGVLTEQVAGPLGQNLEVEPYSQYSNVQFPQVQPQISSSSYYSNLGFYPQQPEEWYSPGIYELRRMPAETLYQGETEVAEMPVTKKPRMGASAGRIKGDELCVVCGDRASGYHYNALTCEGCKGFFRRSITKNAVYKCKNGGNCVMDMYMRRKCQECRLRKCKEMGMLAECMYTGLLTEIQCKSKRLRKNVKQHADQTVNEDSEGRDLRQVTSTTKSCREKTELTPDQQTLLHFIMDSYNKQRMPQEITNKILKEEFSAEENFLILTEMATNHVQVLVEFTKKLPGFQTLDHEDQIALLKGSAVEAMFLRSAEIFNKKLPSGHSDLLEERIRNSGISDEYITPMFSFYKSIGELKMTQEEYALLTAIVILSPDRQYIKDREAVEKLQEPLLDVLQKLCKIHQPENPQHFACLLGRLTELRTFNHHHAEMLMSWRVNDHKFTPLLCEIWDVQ

| SMILES | outcome | AC50 |
| --- | --- | --- |
| N#CN=C(N)N | inactive | – |
| CCC(=O)C(CC(C)N(C)C)(c1ccccc1)c1ccccc1 (configuration not stated) | inactive | – |
| CCc1ccccc1C | inactive | – |
| CCNc1nc(NC(C)(C)C)nc(SC)n1 | inactive | – |
| CC(C)(C)CC(C)(C)c1ccc(O)cc1 | inactive | – |
| CCOP(=S)(OCC)SCCS(=O)(=O)CC | inactive | – |
| CC(=O)[O][Hg][c]1ccccc1 | inactive | – |
| CCOP(OCC)OCC | inactive | – |
| C=C(C)C#N | inactive | – |
| Fc1ccc(C2(Cn3cncn3)OC2c2ccccc2Cl)cc1 (configuration not stated) | inactive | – |
| O=C(O)C(F)(F)C(F)(F)C(F)(F)C(F)(F)C(F)(F)C(F)(F)F | inactive | – |
| CCC(C)(C)c1ccc(O)c(C(C)(C)CC)c1 | – | 49.5 µM (active) |
| CN(C)N=O | inactive | – |
| CCN(CC)C(=O)Cl | inactive | – |
| CC1(C)CCC(Cc2ccc(Cl)cc2)C1(O)Cn1cncn1 (configuration not stated) | inactive | – |
| O=C1CCCN1 | inactive | – |
| CCCCP(CCCC)CCCC | inactive | – |
| COS(=O)(=O)c1ccc(C)cc1 | inactive | – |
| Clc1ccc(C2(Cn3cncn3)CC(Br)CO2)c(Cl)c1 (configuration not stated) | inactive | – |
| CC(=O)OC(c1ccccc1)C(Cl)(Cl)Cl (configuration not stated) | inactive | – |
| CC(=[OH+])/C=C(/C)[O-].CC(=[OH+])/C=C(/C)[O-].CC(=[OH+])/C=C(/C)[O-].[Fe] | inactive | – |
| CC(C)(c1ccccc1)c1ccc(O)c(C(C)(C)c2ccccc2)c1 | inactive | – |
| c1cc[c]([Hg][c]2ccccc2)cc1 | inactive | – |
| O=C(Cl)c1ccc(Cl)cc1 | inactive | – |
| C[C@@H]1C[C@@H]([C@H](O)CC2CC(=O)NC(=O)C2)C(=O)[C@@H](C)C1 | inactive | – |
| O=C1C2(Cl)C3(Cl)C4(Cl)C(Cl)(Cl)C5(Cl)C3(Cl)C1(Cl)C5(Cl)C24Cl (configuration not stated) | inactive | 4.29 µM (active) and 8.79 µM (active) and 10.4 µM (active) |

Source: PubChem BioAssay (EPA / NIEHS)
